The values that follow come from PubChem BioAssay (NCI).

This is part of a sample that, as a whole, favours compounds with a hit. Of some 83,000 tested, about 20% had one in any assay.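 Testing used 96-well plates and a 48-hour single-concentration exposure. Example: -40 means 40% of the starting cells died.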 Unmarked numbers belong to inactive results. Active and inactive are the calls of the source. How the source made its calls: active means growth percent below 10; inactive means the rest.

Holding throughout (assay): NCI-60 one-dose screen, 48 h (100 = growth as untreated, 0 = no growth, -100 = all killed)
What all share (conditions): 10 µM

Assay [1] concerns NCI-H23 lung.
Assay [2] relates to NCI-H226 lung.
The test system of assay [3] is NCI-H322M lung.
In assay [4] the test system is HOP-62 NSCLC.
Assay [5] has as its system NCI-H460 lung.
Assay [6] concerns NCI-H522 lung.
The subject of assay [7] is A549/ATCC NSCLC.
The test system of assay [8] is 786-0 renal.
Assay [9] has as its system COLO 205 colon.
Assay [10] concerns DU-145 prostate.
For assay [11], the system named is K-562 leukemia.
In assay [12] the test system is MALME-3M melanoma.
Assay [13] deals with MDA-MB-231 breast.
Assay [14] relates to RXF 393 renal.
The test system of assay [15] is SF-268 CNS.
Assay [16] deals with SF-295 CNS.
The test system of assay [17] is SF-539 CNS.
For assay [18], the system named is UACC-257 melanoma.
Assay [19] deals with M14 melanoma.
Assay [20] deals with HOP-92 NSCLC.

As to `O=C(c1ccc(Cl)cc1)C1[C@H](c2ccc(Br)cc2)[C@@H](c2ccccc2)NC12C(=O)Nc1ccccc12` (stereo not given in full), the growth in [1] is -35.9% (active); in assay [2], -72.4% (active); in assay [3], 19.9%; in [4], -18.9% (active); in assay [5] it was -33.8% (active); in assay [6], -4.55% (active). In addition, the growth is 15% in [7]; -4.41% (active) in [8]; -88.9% (active) in assay [9]; 12.4% in [10]; -15.7% (active) in assay [11]; -35.9% (active) in assay [12]. The growth in assay [13] was -60.1% (active); in assay [14], -59.8% (active); in [15], 12.1%; in assay [16], -54.5% (active); in [17], -57.7% (active); in assay [18], -2.88% (active). Also, the growth in [19] was 29.4%.

In the case of `O=c1oc2ccc(-c3ccc(F)cc3F)cc2c(=O)n1-c1ccc(Cl)c(C(F)(F)F)c1`, the growth in assay [1] is -42.7% (active); in assay [2] it was -18.8% (active); in [3], -2.17% (active); in [5] it was 8.48% (active); in [20], -19.4% (active); in assay [6] it was -12.6% (active). The growth in assay [7] is 15%; in [8], 7.66% (active); in assay [9] it was -81.3% (active); in assay [10], 14.2%; in assay [11] it was 10.1%; in assay [12], -26.7% (active). In addition, the growth in [13] is -19.8% (active); in assay [14] it was -14.3% (active); in assay [15], 12%; in assay [16] it was -74% (active); in assay [17], -7.49% (active); in [18] it was -5.73% (active). The growth in assay [19] was 21.5%.

Take `COc1ccc(-c2nc(Nc3ccccc3S(N)(=O)=O)c3ccccc3n2)cc1`: the growth is -0.0975% (active) in assay [1]; -43% (active) in assay [2]; 35.1% in assay [3]; 77.7% in [4]; 4.23% (active) in assay [20]; 59.7% in assay [6]. The growth was -2.67% (active) in assay [7]; -16.5% (active) in assay [8]; 75.9% in assay [9]; 7.82% (active) in assay [10]; 34.1% in assay [11]; -7.51% (active) in assay [12]. The growth was -33.6% (active) in assay [13]; 22.5% in assay [15]; 61.3% in assay [16]; -4.27% (active) in [17]; 91.2% in [18]; 75.8% in assay [19].

Regarding `COc1ccc(-c2cc(C(=O)N=Nc3c(O)[nH]c4ccc(Br)cc34)c3ccccc3n2)cc1`, the growth in [1] was 5.57% (active); in [2], 50.6%; in [3], 70%; in assay [4], 91.6%; in assay [20], 71.4%; in assay [7], 61.1%. For the same compound, the growth in assay [8] is 80.1%; in [9], 53.2%; in [10], 19.9%; in assay [11], 10.2%; in assay [12], 45.9%; in [13], -68.2% (active). Also, the growth was 64.4% in assay [15]; 35.3% in [16]; 31.7% in [17]; 102% in assay [18]; 42.6% in assay [19].

Regarding `COc1ccc(NC(=O)CSc2nnc(-c3ccc4nc(-c5ccc(Cl)cc5)[nH]c4c3)o2)cc1`, the growth in [1] was -9.49% (active); in [2], 80.3%; in [3], 45.8%; in assay [4], 74.6%; in assay [20], 102%; in assay [6] it was 22.6%. Besides, the growth in assay [7] was 66%; in assay [8], 22.5%; in assay [9], 96.8%; in [10], 55.4%; in assay [11] it was 14.7%; in [12], -81.7% (active). Moreover, the growth in assay [13] was 20.5%; in [15], 48%; in assay [16] it was 26.1%; in assay [17], 50.5%; in assay [18] it was 71.5%; in assay [19] it was 14.8%.

For `CC(=O)Nc1ccc(-c2cn(-c3cccc(C(=O)Nc4ccc(F)c(C(F)(F)F)c4)c3)nn2)cn1`, the growth in assay [1] was 23.6%; in assay [2] it was 26.4%; in assay [3] it was 54.3%; in assay [4] it was 87.7%; in assay [20] it was 65.6%; in [6], 62.3%. Also, the growth was 54.3% in assay [7]; 79.9% in assay [8]; 46% in [9]; 42.5% in [10]; 10.9% in [11]; 2.13% (active) in assay [12]. The growth in [13] was -4.26% (active); in assay [15], 68.8%; in assay [16], 29.4%; in assay [17], 22.7%; in assay [18] it was 90.4%; in assay [19], 62.6%.

On to `c1ccc(C(=C(c2ccc(OCCN3CCCCC3)cc2)c2ccc(OCCN3CCCCC3)cc2)C2CCCC2)cc1`, for which the growth in assay [1] is -81% (active); in [2], -15.5% (active); in assay [3], 39.8%; in assay [4], -10.9% (active); in [20], -61% (active); in assay [6], -42.2% (active). Further, the growth was -17.9% (active) in [7]; -33.3% (active) in assay [8]; -92.6% (active) in [9]; -45.2% (active) in assay [10]; -95.2% (active) in assay [12]; -94.4% (active) in assay [13]. Moreover, the growth in [14] was 29.1%; in [15] it was -61% (active); in [16] it was -63.8% (active); in assay [17] it was -96.4% (active); in [18], -34.2% (active); in assay [19] it was -44.4% (active).

Regarding `O=C1NC(=NC23CC4CC(CC(C4)C2)C3)N/C1=C\c1ccc2ncoc2c1`, the growth was -49.7% (active) in [1]; 21.4% in [2]; 3.73% (active) in assay [3]; 13.7% in assay [5]; 15.3% in [20]; -17.3% (active) in assay [6]. The growth in assay [7] is 10%; in assay [8], 14.4%; in assay [9], -34.4% (active); in [10] it was 7.99% (active); in [11] it was 12.1%; in assay [12] it was -24.3% (active). Also, the growth is -1.98% (active) in assay [13]; -52.5% (active) in assay [14]; 9.72% (active) in assay [15]; 11.2% in [16]; -49.2% (active) in [17]; 4.63% (active) in assay [18].

Turning to `Cc1ccc(CSc2nc(Cl)c(C#N)c(-c3ccc(F)cc3)n2)cc1`, the growth in assay [1] was 87.8%; in assay [2], 53.5%; in [3], 86.7%; in assay [5] it was 86.5%; in [20], 54.6%; in [6], 62.5%. Also, the growth was 66.5% in assay [7]; 78.7% in assay [8]; 77.3% in assay [9]; 75.1% in assay [10]; 55.7% in [11]; 113% in [12]. Moreover, the growth in assay [13] is 96.5%; in assay [14] it was 70.2%; in assay [15], 81.8%; in assay [16] it was 70.2%; in assay [17], 71.8%; in [18], 75.3%. For the same compound, the growth in [19] was 87.6%.

For `Cc1ccc(-c2ccc(SCC(=O)Nc3ccc(S(N)(=O)=O)cc3Br)nn2)cc1`, the growth in assay [1] is 27.3%; in [2], 22.6%; in assay [3], 36%; in assay [4], 14.1%; in assay [20], -31.6% (active); in assay [6] it was 47.2%. In addition, the growth was 15.8% in assay [7]; 16.4% in assay [8]; 33.1% in [9]; 21.5% in [10]; 72.4% in assay [11]; 29% in assay [12]. The growth in assay [13] is 1.3% (active); in [15] it was 45.9%; in assay [16], 21.6%; in assay [17], 13.3%; in assay [18], 77.9%; in assay [19], 69.5%.

Consider `N#Cc1c(Cl)nc(SCc2ccc(F)cc2)nc1-c1ccc(F)cc1`, for which the growth in [1] is 95.7%; in assay [2], 71.3%; in assay [3] it was 92.2%; in assay [4] it was 101%; in assay [6], 74.6%; in assay [7], 91.6%. For the same compound, the growth is 95.4% in assay [8]; 120% in assay [9]; 92.5% in [10]; 69.8% in assay [11]; 112% in assay [12]; 94.6% in assay [13]. Also, the growth in assay [14] was 89.7%; in assay [15] it was 96.2%; in assay [16], 90%; in [17] it was 91.9%; in assay [18], 100%; in [19], 103%.

Turning to `COc1ccc2[nH]c(O)c(N=NC(=O)COc3ccc(NC(=O)Nc4ccc(Cl)cc4)cc3)c2c1`, the growth was -40.4% (active) in [1]; -38.5% (active) in assay [2]; 67.8% in [3]; -41.1% (active) in assay [4]; 26.7% in assay [6]; 29.4% in assay [7]. Besides, the growth in assay [8] is 21.4%; in assay [9], -1.56% (active); in assay [10], 18.5%; in [12], -14.4% (active); in [13] it was -69.9% (active); in assay [14], 44.1%. The growth in [15] was -10.3% (active); in assay [16], 14%; in [17], -39% (active); in [18], 51.8%; in assay [19] it was -27.2% (active).

In the case of `CC1(c2ccccc2)NC(=O)N(CC(=O)Nc2ccc(C(=O)/C=C/C=C/c3ccccc3)cc2)C1=O` (stereo not given), the growth in assay [1] was 73.4%; in assay [2], 57.2%; in [3] it was 73.9%; in [4], 77.2%; in [6] it was 75.8%; in [7], 58.7%. Besides, the growth is 7.33% (active) in [8]; 98% in [9]; 61.3% in [10]; 14.8% in assay [11]; 81.3% in assay [12]; 63.1% in assay [13]. Moreover, the growth in [15] is 57.1%; in assay [16] it was 5.15% (active); in assay [17], 20.5%; in assay [18], 63.6%; in assay [19], 59.3%.

Consider `COc1cc(/C=C/C(=O)c2ccc(C(F)(F)F)cc2)ccc1Oc1nc(Nc2ccc(F)cc2)nc(N(C)C)n1`, for which the growth is 64.6% in assay [1]; 71.7% in assay [2]; 82.8% in [3]; 102% in assay [4]; 81.5% in [20]; 76.7% in [6]. Further, the growth in assay [7] is 78.7%; in [8], 71.8%; in assay [9], 134%; in [10], 82.9%; in assay [11] it was 48.2%; in assay [12] it was 87.7%. Further, the growth in assay [13] was 85.6%; in assay [15], 65.5%; in assay [16], 64.1%; in assay [17], 93.8%; in assay [18], 75.1%; in [19] it was 72.8%.

Turning to `O=S(=O)(Nc1ncccn1)c1ccc(-n2c(-c3ccc(Br)cc3)nc(-c3ccccc3)c2-c2ccccc2)cc1`, the growth in [1] was 22.5%; in assay [2], 26%; in assay [3], 64.1%; in assay [4], 56.8%; in assay [20], 11.4%; in assay [6] it was 74.5%. The growth was 34.9% in assay [7]; 34.5% in [8]; 124% in assay [9]; 58.3% in [10]; 44% in assay [11]; 74.6% in [12]. Further, the growth was 51.3% in assay [13]; 32.5% in [15]; 8.26% (active) in assay [16]; 55.8% in assay [17]; 59.4% in assay [18]; 38.4% in assay [19].
